# Only some compounds are listed: those with a hit (about 1.5% of all), similar ones and a draw of the others.
# DAT uptake mod: human DAT dopamine uptake with cocaine, either direction; Q01959; LLC-PK1 hDAT cells, [14C]-dopamine uptake with cocaine IC80; actives deviate in either direction; B-score at 10 µM; 110,000 tested, 1.3% active;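 active = Z score or B-score, a plate-position-corrected score, falls beyond the plate's 99.7% confidence bounds, in either direction; inactive = both scores lie inside the 99.7% bounds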;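 note: scored against the spread of the other compound wells on the same plate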
# Target sequence (Q01959 whole entry, looked up): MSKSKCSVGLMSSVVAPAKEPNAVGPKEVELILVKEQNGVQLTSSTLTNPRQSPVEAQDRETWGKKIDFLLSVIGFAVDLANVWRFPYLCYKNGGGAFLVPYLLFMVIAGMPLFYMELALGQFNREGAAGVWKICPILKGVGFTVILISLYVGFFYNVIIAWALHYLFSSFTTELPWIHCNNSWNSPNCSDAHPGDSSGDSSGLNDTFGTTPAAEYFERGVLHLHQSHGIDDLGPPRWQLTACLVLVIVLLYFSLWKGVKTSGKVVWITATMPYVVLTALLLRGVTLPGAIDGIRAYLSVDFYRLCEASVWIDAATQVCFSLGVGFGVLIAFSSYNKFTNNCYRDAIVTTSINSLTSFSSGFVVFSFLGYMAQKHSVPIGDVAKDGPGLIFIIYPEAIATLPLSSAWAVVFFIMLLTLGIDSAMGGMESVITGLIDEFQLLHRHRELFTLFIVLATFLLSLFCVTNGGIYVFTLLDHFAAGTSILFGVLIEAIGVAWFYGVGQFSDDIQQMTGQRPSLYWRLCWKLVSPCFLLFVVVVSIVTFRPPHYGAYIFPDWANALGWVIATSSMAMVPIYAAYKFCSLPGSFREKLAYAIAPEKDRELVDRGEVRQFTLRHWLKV
# MRP-1 activ: MRP-1 activation | viability increase, % at 10 µM | H69AR cells + doxorubicin, viability rescue, CellTiter-Glo | 140,000 tested, 0.61% active;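 active = viability gain under doxorubicin at or above a set limit, the compound median plus 3 SD, cut at about 4.7% in these data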;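 note: MRP-1 overexpressing cells given doxorubicin 25 µM after compound pretreatment; 18-22 h compound pretreatment then 72 h with doxorubicin before readout; 0% = doxorubicin-only wells and 100% = vehicle-treated cells without doxorubicin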
# MRP reversal: compounds reversing MRP-mediated drug resistance; H69AR cells + 2 uM doxorubicin, CellTiter-Glo, 72 h; differential viability (reversal), % at 10 µM; 85,000 tested, 0.04% active;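 active = viability drop by adding the cancer drug above about 55%, with treated viability meeting a 40% cutoff, limit read from the data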;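 note: viability without doxorubicin minus viability with 2 µM doxorubicin for each compound; larger differential means the compound sensitizes cells more to doxorubicin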
# The depositor's hits bear a star; . = no result given; ! = a repeat was not active.
SMILES,DAT uptake mod,MRP-1 activ,MRP reversal
Cn1c(-c2ccc(C=O)s2)nc2c3ccccc3c3ccccc3c21,1.04,-1.1,-16.6
CC(=O)Nc1ccc2nc(-c3ccncc3)[nH]c2c1,0.343,-1.2,-1.3
CC1CCC/C(=C(\C#N)c2nc(-c3cc4ccccc4oc3=O)cs2)C1 (centres undefined),.,5.2*,.
CC(NC(=O)CN1CCc2ccccc21)c1ccccc1 (centres undefined),.,-2.3,.
COc1ccccc1CN=c1c([N+](=O)[O-])nn(-c2ccc3c(c2)OCCO3)n1O,.,-4.3,.
N#Cc1sc(=O)[nH]c1Cl,-0.0156,.,.
Cn1c(=NC(=O)CSCC(=O)N2CCCC2)sc2ccccc21,-1.53,-2.1,12.4
Cn1c(C(C)(O)C(O)c2ccccc2)nc2ccccc21 (centres undefined),.,-0.1,.
Cc1cc(C(=O)N2CCC(C(F)(F)F)n3nccc32)on1 (centres undefined),-2.87*,0.3,4.3
Cc1cc(C)n(CCc2nc(-c3cccs3)cs2)n1,-0.647,2.1,17.1
Cc1cc(C)n(CCc2nc(-c3ccc(-c4ccccc4)cc3)cs2)n1,.,7.3*,.
CCC(C)(C(=O)NC1CCCC1)N(Cc1cccs1)C(=O)c1ccc2c(c1)OCO2 (centres undefined),.,-2.5,.
CC(C)CCC1CC(CSC(=N)N)OC1=O (centres undefined),0.312,5.1*,-6.5
Cc1ccc(NC(=O)CN2C(=O)NC(C)(c3ccc(Cl)cc3)C2=O)cc1S(=O)(=O)N1CCOCC1 (centres undefined),.,-1.1,.
COc1ccc(-c2nc(CSCC(=O)N3CCc4ccccc4C3)c(C)o2)cc1OC,1.91*,-3.0,2.7
CC(C)(C)CN1C(N)=NC[C@@H]1c1ccccc1,0.14,.,.
O=C(c1ccccc1)c1ccc(CN2C(=O)c3ccccc3C2=O)o1,3.41*,-0.6,-1.0
CSc1cc(-c2ccc(Cl)cc2)c(C(=O)NC(C)C)s1,-0.293,-2.4,.
O=C(CN1CCN(S(=O)(=O)c2ccccc2)CC1)Nc1ccc(Cl)c(Cl)c1,2.02,-5.4,.
NC(=O)CSc1nnc(CCc2nc3ccccc3[nH]2)n1-c1ccccc1,.,.,-9.6
C/C(=N\NC(=O)C1(C)CC1(Br)Br)c1ccc(NC(=O)c2ccc(C)o2)cc1 (centres undefined),.,0.1,.
S=C1NCCC12C(=S)Nc1ccccc12 (centres undefined),0.782,.,.
CCOC(=O)N1CCN(S(=O)(=O)c2cc(Cl)c(OC)cc2Cl)CC1,1.65*,-1.7,6.2
COc1ccccc1OCc1ccc(C(=O)N2N=C(C(F)F)CC2(O)C(F)F)o1 (centres undefined),.,0.8,.
CCOC(=O)c1c(CN(CC)CC)oc2ccc(OC)cc12,-0.859,-0.9,2.6
SMILES,DAT uptake mod,MRP-1 activ,MRP reversal
C#CCN1C(=O)S/C(=C/C=C/c2ccc(N(C)C)cc2)C1=O,.,-1.5,.
CSc1cc(-c2ccc(Cl)cc2)c(C(=O)NN)s1,3.18*,-1.6,.
COc1cc(O)c(C(CC(=O)N2CCCC(C)C2)c2cc(OC)c(OC)c(OC)c2)c(OC)c1 (centres undefined),0.0577,.,.
Cc1ccc(N2C(=O)C(c3c(C)[nH]n(-c4ccccc4)c3=O)(C(F)(F)F)C3=C2CC(C)(C)CC3=O)cc1 (centres undefined),-5.07*,0.1,-7.4
COc1cc(NC(=O)C/C(C)=N/NC(=O)c2cccc(O)c2)c(OC)cc1Cl,.,-3.7,.
CN(CCOc1ccc(-c2ccn(S(=O)(=O)c3c(Cl)cccc3Cl)n2)cc1)c1ccccn1,0.374,2.2,.
Cc1ccc(N2C(N)=C(C#N)C(c3cccnc3)C3=C2CCCC3=O)cc1 (centres undefined),0.615,-3.9,-2.2
CCc1nnc(NC(=O)[C@@H]2CCCN2S(=O)(=O)c2ccc3c(c2)OCCO3)s1,-0.768,4.0,12.8
CN(C)C(CNS(=O)(=O)c1ccc(Br)cc1)c1cccnc1 (centres undefined),-8.89*,-2.6,-16.7
COc1cc(NS(=O)(=O)c2ccc(C)cc2)ccc1-n1cnnn1,0.162,6.3*,-7.7
CCOC(=O)C1=NNC2(c3ccc(Cl)cc3)C(=O)N(c3ccc(C)cc3)C(=O)C12 (centres undefined),.,-0.9,.
Cc1ccc(-c2csc(N(C)C(=O)c3c(C)nn(-c4ccccc4)c3Cl)n2)cc1,0.659,0.1,.
CCOC(=O)CSc1nc(N)nc(C)c1Br,-0.31,18.7*,4.0
CC(C)[C@H](NC(=O)c1ccccc1)C(=O)OCC(=O)/C=C1/N(C)c2ccccc2C1(C)C,.,4.8*,.
Cc1noc(C)c1CSc1nnc(-c2ccncc2)n1-c1cccc(Cl)c1C,0.102,-3.4,-8.9
Cc1nnc(NC(=O)c2cccc(NC(=O)C(C)C)c2)s1,-7*,-0.6,-10.5
CCOC(=O)COc1ccc(/C=C2/SC(=Nc3ccccc3)N(Cc3cccnc3)C2=O)cc1OC,1.1,-2.3,.
COC(=O)c1sc2cc([N+](=O)[O-])cc(SCC(C)C)c2c1N,.,-0.8,.
Cc1ccc(N(CC(=O)Nc2ccccc2-c2ccccc2)S(=O)(=O)c2ccccc2)c(C)c1,.,-1.1,.
CCCCc1c(C(=O)O)cc(OC)cc1C(=O)O,0.122,1.4,-14.8
c1ccc(C(c2ccccc2)N2CCN(c3nc4ccccc4n4cnnc34)CC2)cc1,1.07,6.7*,-6.2
Cn1c(Cn2c(=O)sc3ccccc32)nnc1SCC(=O)NC1CCCC1,7.56*,-1.4,12.0
C[C@@H]1C=C(C(=O)NCc2ccccc2)O[C@H](OCc2ccc(CO)cc2)C1,-0.834,.,.
COc1ccc(OC)c(C2C(C(=O)c3cc4ccccc4o3)=C(O)C(=O)N2c2cc(C)on2)c1 (centres undefined),3.76*,-0.1,-6.5
CN1C(=O)[C@@H]2[C@@H]3C[C@@H]([C@H]4ON=C(c5ccc(Cl)cc5Cl)[C@@H]34)[C@@H]2C1=O,.,0.3,.
SMILES,DAT uptake mod,MRP-1 activ,MRP reversal
CCOCc1cc(C)[nH]c(=O)c1C#N,.,-2.6,12.6
N#CCSc1nc(-c2ccccc2)c2cc(Cl)ccc2n1,.,-1.4,.
Cc1cccc(CSc2nnc(-c3cccs3)n2Cc2ccco2)c1,2.19,-3.7,7.6
Cc1ccc(N=C(NOCc2ccc(Cl)cc2Cl)c2nonc2N)c(C)c1,0.176,-2.9,57.0*
Cc1cccc(NC(=S)NCc2ccc3c(c2)OCO3)c1,.,-4.1,.
COc1ccc(CSc2nnc3n(C)c(=O)c4c5c(sc4n23)CCCC5)cc1,.,.,10.1
Oc1c(Cl)cc(Cl)cc1Sc1cc(Cl)cc(Cl)c1O,-4.27*,-3.0,0.0
Cc1noc(/C=C/N(C)C)c1S(=O)(=O)N1CCCC(C(=O)NCc2ccc(F)cc2)C1 (centres undefined),.,11.7*,7.6
O=C(COC(=O)COc1ccccc1Cc1ccccc1)Nc1cccnc1Cl,.,-2.6,.
CN(C(=O)COc1cc(=O)n(C)c2ccccc12)c1ccc(Cl)cc1,0.757,-1.1,-14.0
Cc1cccnc1NC(=O)Cn1nc(-c2ccccc2)oc1=S,.,0.3,.
Cn1c(C(=O)NCc2ccccc2)cc2oc3ccccc3c21,-0.138,5.2*,12.7
COc1cc(/C=C(\C#N)c2ccccn2)ccc1OCc1ccccc1Cl,.,5.9*,.
c1cnc(N2CCN(c3nc4ccccc4n4cnnc34)CC2)nc1,0.124,1.6,-7.9
CCN(CC1COc2ccccc2O1)C(=S)Nc1ccc(F)cc1 (centres undefined),.,2.1,.
COc1cccc(NC(=O)CN2CCN(c3ccc(F)cc3)CC2)c1,-2.46*,-1.5,-20.8
COC(=O)C[C@H]1c2cc(F)ccc2S(=O)(=O)N1C(C)C,-1.12,.,.
